# Shown are actives, neighbours in structure and some others; about 28% of the full set was active somewhere.
# PTK2B oligo ant: antagonists of Pyk2 self-association, primary screen, Q293 cells, FERM NanoBiT luminescence, HTS | Protein-tyrosine kinase 2-beta (Homo sapiens), Q14289 | active compounds read low | z-score (the deposit names both 25 µM and 10 µM) | 0.83% of 99,000 active;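 active means Z-score of -3 or lower, scaled per plate to the spread of control and sample wells; inactive means z-score above -3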;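 further: negative z-score means lost luminescence so less FERM oligomerization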
# CYP2C9 inh: blockers of cytochrome P450 2C9 activity – biochemical, luminescence, ADME assay, primary screen. P11712. inhibition, % at 5 µM. CYP2C9 Supersomes, luciferin-H conversion. 20% of 96,000 active;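 active means blocking of liver enzyme CYP2C9 beyond about 50% at 5 µM, limit read from the data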
# Target sequence (P11712 whole entry, looked up): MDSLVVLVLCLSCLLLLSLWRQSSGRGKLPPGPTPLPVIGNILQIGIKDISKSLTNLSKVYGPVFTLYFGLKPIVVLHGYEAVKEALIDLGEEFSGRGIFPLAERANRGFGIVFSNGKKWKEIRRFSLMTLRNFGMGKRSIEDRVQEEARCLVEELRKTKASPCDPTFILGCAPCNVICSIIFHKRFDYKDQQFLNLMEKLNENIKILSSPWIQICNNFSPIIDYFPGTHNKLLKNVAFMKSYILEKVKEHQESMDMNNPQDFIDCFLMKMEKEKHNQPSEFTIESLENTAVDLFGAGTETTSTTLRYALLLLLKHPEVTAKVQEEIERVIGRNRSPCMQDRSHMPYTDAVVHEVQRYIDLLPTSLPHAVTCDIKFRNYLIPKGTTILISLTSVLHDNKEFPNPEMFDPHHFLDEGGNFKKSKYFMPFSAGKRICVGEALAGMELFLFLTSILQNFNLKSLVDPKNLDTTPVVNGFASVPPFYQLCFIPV
# CYP2C19 inhib: blockers of cytochrome P450 2C19 activity – biochemical, luminescence, ADME assay, primary screen; P33261; CYP2C19 Supersomes, luciferin-H EGE luminescence, 30 min; inhibition, % at 5 µM; 21% of 96,000 active;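 active means CYP2C19 inhibition above a set limit at 5 µM in the primary screen, cut at about 50% in these data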;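 further: plate controls were negative control wells for no effect and 2.5 mM tranylcypromine positive control for full effect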
# CYP2C9 activ: human CYP2C9 activators, primary screen, biochemical, luminescence | recombinant CYP2C9, luciferin-H conversion; active compounds read high; factor 1 = untreated enzyme, 0 = blocked | activation factor at 5 µM | Cytochrome P450 2C9 (Homo sapiens), P11712 | 1.4% of 96,000 active;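 active means activation factor of 2 or more for CYP2C9 at a 5 µM dose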;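 further: 0 = sulfaphenazole-blocked wells and 1 = vehicle-only wells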
# CYP2C19 activ: human CYP2C19 activators, primary screen, biochemical, luminescence; 96,000 tested, under 10 active; activation factor at 5 µM; AID 1025, 2008; recombinant CYP2C19, luciferin-H EGE luminescence; active compounds read high; 0 = fully inhibited enzyme, 1 = untreated enzyme;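 active means activation factor of at least 2 at 5 µM in the primary screen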;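 further: 0 = wells with 2.5 mM tranylcypromine and 1 = vehicle-only wells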
# An asterisk follows results filed as active; · = no result given.
SMILES,PTK2B oligo ant,CYP2C9 inh,CYP2C19 inhib,CYP2C9 activ,CYP2C19 activ
CC(CN1CCCCC1)OC(=O)C(C)(c1ccccc1)c1ccccc1 (stereo not drawn),-0.41,67.5*,54.4*,0.3,0.5
O=C1C2ON(c3ccccc3)C(c3ccncc3)C2C(=O)N1c1ccccc1 (stereo not drawn),-0.63,86.0*,99.5*,0.1,0
CCC(=O)Nc1ccc(S(=O)(=O)N2CCOCC2)cc1,0.66,11.2,6.7,0.9,0.9
Cn1c(-c2ccc(F)cc2)cnc1SCC(=O)N1CCCCC1,-0.07,-3.8,61.9*,1,0.4
Cc1ccc2nc(NCc3ccccc3)[nH]c2c1,0.4,23.8,88.5*,0.8,0.1
COc1cccc(-n2c(CNC(=O)OC(C)(C)C)n[nH]c2=S)c1,0,2.7,1.1,1,1
CCCCCCCCCCNC(=O)CCn1[nH]c(=O)c2ccccc2c1=O,-0.47,·,·,·,·
CCOC(=O)C1=C(N)n2c(s/c(=C/c3ccco3)c2=O)=C(C(=O)OC)C1c1ccco1 (stereo not drawn),-0.17,77.6*,24.3,0.2,0.8
O=C(NC(Cc1ccccc1)C(=O)O)c1ccc(S(=O)(=O)N2CCCC2)cc1 (stereo not drawn),-0.55,13.9,-12.6,0.9,1.1
CC(=O)c1cccc(NC2c3ncccc3C(=O)N2Cc2ccco2)c1 (stereo not drawn),1.8,8.9,83.0*,0.9,0.2
NC(=O)C1CCN(C(=S)c2cccs2)CC1,-0.7,2.7,23.3,1,0.8
CCOC(=O)CCC(=O)N1CCNC(=O)C1,·,28.5,16.5,0.7,0.8
COc1cccc(C(=O)CSc2nc3ccccc3n2CC(=O)N2CCOCC2)c1,-0.37,67.8*,17.3,0.3,0.8
O=S(=O)(NCCc1cn2ccccc2n1)c1cccs1,·,3.3,17.7,1,0.8
O=C(NCc1ccc2c(c1)OCO2)C1CCN(S(=O)(=O)c2cccs2)CC1,0.07,30.4,9.1,0.7,0.9
CCCC(=O)NC(C)c1nc2ccccc2n1C (stereo not drawn),·,1.9,2.5,1,1
CC(C)(C)c1ccc(C(=O)c2c[nH]c(C(=O)NCc3ccco3)c2)cc1,2.19,23.5,28.4,0.8,0.7
CC(=O)Oc1c(C)cc(O)c2ccccc12,·,18.8,61.9*,0.8,0.4
CCOC(=O)c1c(NC(C)=O)sc2c(OC(C)=O)cccc12,0.44,-13.9,-14.2,1.1,1.1
CCOc1ccc(NC(=O)c2nn(C)cc2Br)cc1,0.26,-111.8,13.1,2.1*,0.9
COc1ccc2nc(NC(=O)C(NS(=O)(=O)c3cccs3)C(C)C)sc2c1 (stereo not drawn),-0.69,63.4*,55.1*,0.4,0.4
CCCCn1nnnc1SCC(=O)Nc1cccc(C)n1,0.13,19.5,65.0*,0.8,0.3
O=C(COC(=O)c1cccnc1SCC(=O)NCc1ccccc1)NCc1ccccc1,-0.61,38.9,68.2*,0.6,0.3
COc1ccc(NC(=O)c2cc(-c3cc(C)ccc3O)n[nH]2)cc1Cl,-1.25,-27.4,-12.4,1.3,1.1
c1ccc([C@H]2CC3C[C@@H](c4ccccc4)N2O3)cc1,-0.23,-11.0,45.2,1.1,0.5
SMILES,PTK2B oligo ant,CYP2C9 inh,CYP2C19 inhib,CYP2C9 activ,CYP2C19 activ
Cc1cc(C)nc(SCc2nnc(SCC(=O)Nc3cc(C(F)(F)F)ccc3Cl)o2)n1,0.75,-104.6,79.9*,2*,0.2
CCOC(=O)CNC1CC(=O)N(c2cccc(Cl)c2)C1=O (stereo not drawn),0.73,9.1,13.6,0.9,0.9
CCOc1ccc(OCC)c(NC(=O)CC2Oc3ccccc3NC2=O)c1 (stereo not drawn),·,14.3,14.5,0.9,0.9
CC12CC(NC(=O)N1CCc1ccccc1)c1ccccc1O2 (stereo not drawn),0.98,28.7,78.7*,0.7,0.2
Cc1nonc1OC(C)CNc1ccc([N+](=O)[O-])cc1 (stereo not drawn),-0.56,62.7*,97.8*,0.4,0
O=C(Nc1nccs1)c1ccccc1N=Cc1ccccc1,-0.33,79.9*,93.0*,0.2,0.1
CCn1c(SCC(=O)Nc2ccc3c(c2)OCO3)nc2c(c1=O)SC(C)C2 (stereo not drawn),·,83.6*,69.0*,0.2,0.3
CCOC(=O)N1CCC(NC(=O)c2ccc(CS(=O)(=O)c3ccccc3C)o2)CC1,·,77.3*,-9.3,0.2,1.1
Cc1cc(C(=O)CSc2nnc(-c3cccnc3)n2-c2ccccc2)c(C)n1CC1CCCO1 (stereo not drawn),0.35,15.4,20.9,0.8,0.8
O=C1C2C3C=CC(C3)C2C(=O)N1CCN1CCN(S(=O)(=O)c2ccc3ccccc3c2)CC1 (stereo not drawn),-1.14,-70.5,33.7,1.7,0.7
CCN(CCCNS(=O)(=O)c1ccc2c(c1)CCN2C(C)=O)c1cccc(C)c1,·,32.5,61.5*,0.7,0.4
CCC(=O)c1ccc(N2CCN(C(=O)COc3ccc(F)cc3)CC2)c(F)c1,0.76,27.5,34.4,0.7,0.7
CC(=O)c1cccc(NC(=O)C2CCN(S(=O)(=O)c3ccc(F)cc3)CC2)c1,0.61,63.3*,53.2*,0.4,0.5
Cc1nc2ccccn2c1C(=O)N/N=C/c1cc(C)n(-c2ccc(Br)cc2)c1C,0,·,·,·,·
CC1Cc2nc(SCC(=O)NC3CCCCC3)n(C)c(=O)c2S1 (stereo not drawn),-0.33,13.7,23.3,0.9,0.8
CCN1C(=O)c2cccc3c(NC(=O)c4ccc(S(=O)(=O)N5CCOCC5)cc4)ccc1c23,0.59,73.7*,38.4,0.3,0.6
Cc1ccc(-c2cc(C(=O)N3CCOCC3)c3ccccc3n2)cc1,-0.01,46.1,69.6*,0.5,0.3
O=C(CCNS(=O)(=O)c1ccc(Br)s1)N1CCCCC1,1.01,-66.4,67.8*,1.7,0.3
COc1ccc(C(C(=O)NC2CCCC2)N(C(=O)c2ccco2)c2ccc3c(c2)OCO3)cc1OC (stereo not drawn),-0.98,5.2,-2.1,0.9,1
COc1ccc(OC)c(N2C(=O)C(Cl)=C(N3CCOCC3)C2=O)c1,-0.35,21.8,59.5*,0.8,0.4
CCOC(=O)N1CCN(S(=O)(=O)c2cccc3ccc(C)nc23)CC1,1.14,-68.8,65.9*,1.7,0.3
O=C(CCCC(=O)N1CCc2ccccc21)N1CCc2ccccc21,0.1,-0.2,1.8,1,1
O=C(CCCOc1ccc(Cl)cc1)N1CCCCCC1,1.5,58.7*,95.4*,0.4,0
CCOC(=O)C1CSC(CC(=O)Nc2ccc(Cl)cc2)C(=O)N1 (stereo not drawn),-0.25,-102.5,42.3,2*,0.6
CC(/C=C/C=C/c1ccccc1)=N/NC(=O)CNc1ccc(C)cc1,2,2.7,-8.0,1,1.1
Fc1ccc(-c2nnc(CN3CCC(c4nc5ccccc5s4)CC3)o2)cc1,0.26,19.8,6.8,0.8,0.9
CCn1c(C(=O)N2CCC(C(=O)NCCCSC3CCCCC3)CC2)cc2sccc21,·,-68.1,53.4*,1.7,0.5
